± gives the standard deviation of the averaged measurements.
System: AEK1 (Tb927.3.2440)
Test: percent reduction in TR-FRET probe signal relative to DMSO control; higher = stronger displacement of ATP-site probe (binding)
Conditions: 1 µM; incubation time 1 h

SMILES | percent reduction in TR-FRET probe signal
Cc1ccc(-n2nc(C(C)(C)C)cc2NC(=O)Nc2ccc(OCCN3CCOCC3)c3ccccc23)cc1 [BIRB 796 (Doramapimod)] | 1.12 ± 5.4%
CCCCCCCCCCCCCCCc1cccc(O)c1C(=O)O [Anacardic Acid] | 19.2 ± 19%
Oc1ccc(Nc2nc(-c3ccc(Cl)cc3)cs2)cc1 | -4.54 ± 4.1%
OCCn1cc(-c2ccc3c(c2)CC/C3=N\O)c(-c2ccncc2)n1 | -6.91 ± 7.5%
CN(C)C/C=C/C(=O)Nc1cc2c(Nc3ccc(F)c(Cl)c3)ncnc2cc1O[C@H]1CCOC1 [Afatinib (BIBW2992)] | 15.6 ± 31%
NCC(=O)Nc1ccc(-n2nc(C(F)(F)F)cc2-c2ccc3c(ccc4ccccc43)c2)cc1 | -2.82 ± 7.5%
Cc1cnc(NC(=O)Nc2cc(Br)c(C)cc2OC[C@@H]2CNCCO2)cn1 | 9.29 ± 6.3%
Cl.Cl.c1cc(-c2cnn3cc(-c4ccc(OCCN5CCCCC5)cc4)cnc23)ccn1 [Dorsomorphin 2HCl] | -8.77 ± 4.9%
CNC(=O)c1cccc(-c2ccc3c(N4CCOC[C@@H]4C)nc(N4CCOC[C@@H]4C)nc3n2)c1 [Vistusertib (AZD2014)] | 9.57 ± 9.3%
C1=C/COCc2cc(ccc2OCCN2CCCC2)Nc2nccc(n2)-c2cccc(c2)COC/1 [Pacritinib (SB1518)] | -2.95 ± 9.1%
C[C@@H]1CCN(C(=O)CC#N)C[C@@H]1N(C)c1ncnc2[nH]ccc12.O=C(O)CC(O)(CC(=O)O)C(=O)O | -1.47 ± 8.1%
COc1cc2c(Oc3ccc4[nH]c(C)cc4c3F)ncnc2cc1OCCCN1CCCC1 [Cediranib (AZD2171)] | 63.4 ± 7.6%
CCCCCCCCCCCCCCCCCCOP(=O)([O-])OC1CC[N+](C)(C)CC1 [Perifosine (KRX-0401)] | -18.1 ± 6.6%
CN1CCN(c2ccc(C(=O)Nc3n[nH]c4ccc(Cc5cc(F)cc(F)c5)cc34)c(NC3CCOCC3)c2)CC1 [Entrectinib (RXDX-101)] | -3.42 ± 2.4%
CC(C)(C#N)c1ccc(N2C(=O)OCc3cnc4ccc(-c5cnc6ccccc6c5)cc4c32)cc1 | -6.23 ± 1.2%
Cc1cc(O)c2c(c1)C(=O)c1cccc(O)c1C2=O [Chrysophanic Acid] | 6.22 ± 14%
Cc1cc(C)c(/C=C2\C(=O)Nc3ccccc32)[nH]1 [Semaxanib (SU5416)] | 2.37 ± 8.9%
Cc1[nH]c2ccccc2c1C1=C(NCCc2ccc(F)cc2)C(=O)N(C)C1=O | 8.32 ± 10%
CC(C)(C)c1cc(NC(=O)Nc2ccc(-c3cn4c(n3)sc3cc(OCCN5CCOCC5)ccc34)cc2)no1 [Quizartinib (AC220)] | 9.26 ± 2.9%

SMILES | percent reduction in TR-FRET probe signal
CCOc1cc(N2CCC(O)CC2)ccc1Nc1ncc2c(n1)N(C)c1ccccc1C(=O)N2C | -8.09 ± 7.7%
Cc1cc([C@@H](C)Nc2ccccc2C(=O)O)c2nc(N3CCOCC3)cc(=O)n2c1 | -5.32 ± 14%
CC(C)(C)Cn1c(N)nc2ccc(-c3[nH]c(C(C)(C)C)nc3-c3ccc(F)cc3)nc21.CS(=O)(=O)O.CS(=O)(=O)O | -14.9 ± 5.8%
COc1cc2ncnc(Nc3cccc(Cl)c3)c2cc1OC [AG-1478 (Tyrphostin AG-1478)] | 0.453 ± 6.3%
COc1cc(Nc2ncc(F)c(Nc3ccc4c(n3)NC(=O)C(C)(C)O4)n2)cc(OC)c1OC [R406 (free base)] | 87.4 ± 6%
CC(C)CCN1c2nc(Nc3cc(F)c(O)c(F)c3)ncc2N(C)C(=O)C1C (configuration not stated) | -13.7 ± 9.2%
Oc1c(F)cc(-c2cnccc2-c2ccc(N3CCOCC3)cc2)cc1F | 8.04 ± 13%
CCN(CC)CCCC(C)Nc1nc(C)cc(Nc2ccc3nc(C)cc(N)c3c2)n1.Cl.Cl.Cl (configuration not stated) | -2.65 ± 9%
COc1cc2ncnc(Oc3cccc(NC(=O)Nc4cc(C(C)(C)C(F)(F)F)on4)c3)c2cc1OC | 1.1 ± 13%
CNc1nc(-c2ccc3c(N)n[nH]c3c2)cc(N2C[C@@H](C(=O)NC3CCCCC3)CC[C@H]2C)n1 | 14.7 ± 20%
COc1cc(Nc2ncc3c(n2)-c2ccc(Cl)cc2C(c2c(F)cccc2OC)=NC3)ccc1C(=O)O [Alisertib (MLN8237)] | 2.08 ± 9.1%
CS(=O)(=O)c1cccc(CNc2nc(Nc3ccc4c(c3)CCC(=O)N4)ncc2C(F)(F)F)c1 | 39.5 ± 13%
Nc1nc(NCCNc2ncc(-n3ccnc3)c(-c3ccc(Cl)cc3Cl)n2)ccc1[N+](=O)[O-] | 4.72 ± 12%
COc1ccc(-c2nc(N3CCOCC3)c3sc(CN(C)c4ncc(C(=O)NO)cn4)cc3n2)cn1 | -2.41 ± 5.7%
COc1nccc(-c2c(-c3ccc(F)cc3)ncn2[C@H]2CC[C@H](O)CC2)n1 | -2.94 ± 9.9%
N#CC[C@H](C1CCCC1)n1cc(-c2ncnc3[nH]ccc23)cn1 | 22.6 ± 7.6%
CN(C)CCOc1ccc(-c2nc(-c3ccncc3)c(-c3ccc4c(c3)CC/C4=N\O)[nH]2)cc1 | 3.05 ± 12%
C=CC(=O)Nc1cccc(Oc2nc(Nc3ccc(N4CCN(C)CC4)cc3OC)ncc2Cl)c1 | 3 ± 23%

Source: the supplement of paper PMC10720658
